Experimental data from PubChem BioAssay AID1626 (SRMLSC, 2009).
Among all 220,000 compounds or so, about 2,000 (0.91%) were called active. Roughly 2% stayed inconclusive and do not appear here. Not all results are given here. Results with a measured potency or affinity are listed apart. Values without a mark were called inactive. No stated cut-off is given here; in the data, inconclusive means inhibition above about 80% without an active follow-up result; inactive means below that; test concentration not stated here.

assay: M. tuberculosis H37Rv growth inhibitors, H37Rv strain (AID 1626); settings: stronger effect = higher value, concentration not given here;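 further: bacteria incubated seven days before Alamar blue readout; 0% = bacteria only wells and 100% = bacteria with antibiotic wells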

SMILES	inhibition [%]
CCc1nc(SCc2ccc(C(=O)OC)o2)n[nH]1	1.73
COc1cc(C(=O)Nc2ccc(-n3cnnn3)c(C)c2)cc(OC)c1OC	-2.46
Cc1ccc2[nH]c(=O)c(CN(Cc3ccco3)S(=O)(=O)c3c(C)ccc4nsnc34)cc2c1	1.42
COc1ccc(NC(=O)C/C(C)=N/NC(=O)C(=O)NC(C)C)c(OC)c1	-3.77
O=C(O)Cc1ccc(NC(=O)c2cnccn2)cc1	2
CCOC(=O)c1ccc(NC(=O)c2cnccn2)cc1	38.2
CCCCOC(=O)c1ccc(NC(=O)c2cnccn2)cc1	79.1
CCOc1ccc(NC(=O)c2cnccn2)cc1	7.63
COCCNc1ccc(-c2nn(C)c(=O)c3ccccc23)cc1[N+](=O)[O-]	-0.74
CN1CCN(C(=O)c2ccc(N3CCCC3=O)cc2)CC1	-13.8
COc1c(C)cccc1C(=O)Nc1ccc(N2CCOCC2)c(Cl)c1	6.42
C/C(=N/NC(=O)CNC(=O)CCc1ccccc1)c1ccc(Cl)cc1	-2.99
O=C(Oc1ccccc1)c1c(Cl)cccc1P(=O)(O)O	-3.52
CCCc1nnc(-c2cc(OC)c(OC)c(OC)c2)o1	0.88
Nc1nnc(SCCCC(=O)c2ccc(Br)cc2)s1	0.26
Nc1nnc(SCCCC(=O)c2ccc(F)cc2)s1	7.95
Cc1c(C(=O)O/N=C(\N)c2ccccn2)cccc1[N+](=O)[O-]	-0.03
COc1ccc(CSc2cccc3cccnc23)cc1[N+](=O)[O-]	-0.94
Cc1c(C(=O)Nc2cccc3cccnc23)oc2ccccc12	-1.97
O=[N+]([O-])c1ccccc1OCCOCCOc1cccc2cccnc12	-5.36
NC(=O)c1ccc(Oc2cccc3cccnc23)c([N+](=O)[O-])c1	49.5
CCc1nc2ccccc2c(C(=O)Oc2cccc3cccnc23)c1C	22.1
COc1ccccc1NC(=O)N1CCN(c2ccc(F)cc2)CC1	4.69
COCCCNC(=S)N1CCC(NC(=O)c2ccco2)CC1	0.03
CCCCOC(=O)N/N=C/C=C/c1ccccc1	5.74

SMILES	inhibition [%]
COc1ccc2[nH]cc(CCNC(=S)NC3CCCC3)c2c1	4.31
NNC(=O)c1ccc(Cn2cc(Br)cn2)o1	-4.47
CCn1cnc2cc(NCc3cccs3)ccc21	3.06
CN(C)C(CNC(=S)Nc1cccc(Cl)c1)c1ccccc1 (centres undefined)	3.58
Nc1cc2c(cc1C(=O)c1cccc(Br)c1)OCCO2	4.56
Cc1ccc(NS(=O)(=O)c2cc(C(=O)Nc3cccc(N(C)S(C)(=O)=O)c3)ccc2C)c(C)c1	8.69
Cc1ccc(NS(=O)(=O)c2cc(NC(=O)c3cc4c(s3)CCCC4)ccc2C)c(C)c1	6.18
COc1ccc(NC(=O)c2cccc(S(=O)(=O)Nc3ccc(Br)cc3)c2)cn1	7.12
O=C(Nc1cccc(S(=O)(=O)Nc2ccc(Cl)cc2)c1)c1ccc[n+]([O-])c1	8.19
CS(=O)(=O)N1CCCC(C(=O)NCCN2CCC(Cc3ccccc3)CC2)C1 (centres undefined)	3.9
CCN(CC)C(=O)C(=O)c1ccn(-c2c(C)csc2C(=O)OC)c1	10.3
COc1cccc(/C=C(\C#N)C(=O)NC2CCS(=O)(=O)C2)c1 (centres undefined)	-1.08
Brc1ccc(C2C3=C(Nc4ncnn42)c2ccccc2OC3c2ccncc2)cc1 (centres undefined)	3.46
Fc1ccc(C2C3=C(Nc4ncnn42)c2ccccc2OC3c2ccncc2)cc1 (centres undefined)	1.81
Cc1ccc(C2c3c(oc4ccccc4c3=O)C(=O)N2c2nncs2)cc1 (centres undefined)	-7.54
COc1ccc(CCNC(=O)c2cc(-c3ccccc3OC)on2)cc1OC	-17.8
COc1ccc(C(=O)O/N=C2\CCS(=O)(=O)c3sccc32)cc1	-3.81
O=S1(=O)CCC(=Nc2ccc(Cl)cc2)c2ccsc21	3.58
COc1ccc(Cl)cc1S(=O)(=O)Oc1ccc(NC(C)=O)cc1	-3.14
C=CCNc1nc(SC)nc2ccsc12	19.7
C=CCSc1nc(NC)c2sccc2n1	64.3
Cc1oc(C)c(C(=O)O)c1COc1ccc(C(=O)O)cc1	-4.93
CN(C)c1oc(COc2ccc(F)cc2)nc1C#N	0.53
COc1ccccc1NC(=O)COC(=O)[C@@H]1CCCN1C(=O)c1cccs1	2.35
COc1ccc(CCNC(=O)CSc2cn(Cc3ccccc3)c3ccccc23)cc1OC	0.69

SMILES	inhibition [%]
CCOC(=O)CSc1nnc(-c2ccc(S(=O)(=O)N3CCOCC3)cc2)n1-c1ccccc1	14.9
O=C(CNCC1CCCCC1)Nc1ccc(N2CCCCC2)cc1	5.47
CC1CCCCN1CC(=O)Nc1ccc(N2CCCCCC2)cc1 (centres undefined)	7.03
O=[N+]([O-])c1ccc(Sc2nnnn2-c2ccccc2)c(Cl)c1	-0.26
O=[N+]([O-])c1ccc(Sc2ccccc2)nc1	1.27
O=C(COC(=O)c1cncc(Br)c1)NC1CCCCC1	0.66
Cn1cc(/C=N\NC(=O)C2COc3ccccc3O2)c2ccccc21 (centres undefined)	11.9
c1cncc(-c2nc(-c3ccco3)cs2)c1	2.43
Cc1ccc(S(=O)(=O)NC(=O)Nc2cc(C)ccc2F)cc1	-4.28
Cc1ccc(S(=O)(=O)Nc2nc(-c3ccc(F)cc3)cs2)cc1	-5.33
COc1ccccc1N1CCN(C(=O)c2ccc(CN3CCOCC3)cc2)CC1	4.65
c1ccc(-c2nc(-c3cccnc3)n[nH]2)cc1	4.63
Nc1n[nH]c(-c2cccc([N+](=O)[O-])c2)n1	2.42
CCCOc1cccc(C2/C(=C(/O)c3ccc(OC)cc3)C(=O)C(=O)N2CCN(C)C)c1 (centres undefined)	-1.44
Cc1ccc(NC(=S)NCCSc2ccc(Cl)cc2)c(C)c1	17.1
COc1cc(CNCc2ccccn2)ccc1OCc1cccc(Cl)c1	28.4
COc1cc(CNCc2ccccn2)ccc1OCc1ccc(Cl)cc1	31.7
COc1cc(CNCc2ccccn2)ccc1OCc1ccccc1Cl	61
COc1cc(CNCc2ccccn2)ccc1OCc1c(Cl)cccc1Cl	56.6
Cc1nnc(NC(=O)NCN2C(=O)C3C4C=CC(C4)C3C2=O)s1 (centres undefined)	-8.61
CCN(CC)P(=O)(Oc1ccccc1)Oc1ccccc1	7.92
C#CCOCCOCCOCCNc1nc(N2CCN(C(=O)[C@H](C(C)C)n3cc(CCO)nn3)CC2)nc(N2CCN(C(=O)[C@H]([C@@H](C)CC)n3cc(CCCCN)nn3)CC2)n1	1.48
Cc1cccc2nc(-c3cccc(NC(=O)Cc4ccccc4)c3)cn12	10.1
c1cncc(CSc2nnc3ccc(-c4ccco4)nn23)c1	-0.26
Cc1ccc(NC(=O)CSc2nnnn2C)cc1S(=O)(=O)N(C)C	-2.13

SMILES	inhibition [%]
Nc1nc(SCC(=O)Nc2ccc(Br)cc2F)n[nH]1	0.13
O=C(CSc1ncn[nH]1)Nc1ccc([N+](=O)[O-])cc1Br	10.6
CN(C)CCCCOc1ccc(Br)cc1Cl	6.22
N#Cc1c(N)nc(SCC(=O)OCc2ccccc2)c(C#N)c1-c1ccco1	74
CCCCOc1ccc(-c2c(C#N)c(N)nc(SCC(N)=O)c2C#N)cc1	-5.04
CC(C)OC(=O)CSc1nc(N)c(C#N)c(-c2cccs2)c1C#N	40.9
CCOC(=O)CC(=O)CSc1nc(N)c(C#N)c(-c2ccc(Cl)cc2)c1C#N	-8.64
CC(C)OC(=O)CSc1nc(N)c(C#N)c(-c2ccco2)c1C#N	53.1
CC(=O)CSc1nc(N)c(C#N)c(-c2cccs2)c1C#N	-7.14
CCOC(=O)CC(=O)CSc1nc(N)c(C#N)c(-c2ccc(F)cc2)c1C#N	-2.96
CCCCOC(=O)CSc1nc(N)c(C#N)c(-c2ccc(OCC)cc2)c1C#N	57.9
Cc1ccc(-n2c(O)c(C=NCCN3CCOCC3)c(=O)[nH]c2=O)cc1	2.96
CCCc1nnc(NC(=O)Nc2ccc(OC)cc2)s1	-1.18
COc1ccc(S(=O)(=O)N2CCOCC2)cc1Cl	5.97
Cc1ccc(N2C(=O)NC(=O)/C(=C/c3cnn(-c4ccc(C)cc4)c3)C2=O)cc1	79.9
CCCN1C(=O)c2cc(C(=O)Nc3ccc(OC)c(OC)c3)ccc2C1Nc1ccc(OC)c(OC)c1 (centres undefined)	4.17
CCn1cc(C(=O)N2CCCCC2)c2ccccc21	-0.75
Cn1c(=O)oc2cc(S(=O)(=O)N3CCC4(CC3)OCCO4)ccc21	-6.19
O=C(CSc1nnc(-c2ccncc2)n1Cc1ccco1)OC1CCCCC1	0.38
CCC(C)(C)n1nnnc1C(c1ccncc1)N1CCN(c2cccc(OC)c2)CC1 (centres undefined)	-11.7
Cc1cc(NC(=O)CSc2nc(C3CC3)nc3sc4c(c23)CCC(C)C4)no1 (centres undefined)	-2.86
Cc1nc(SCC(=O)NCc2ccco2)c2c3c(sc2n1)CCCC3	-8.98
Cc1cc(NC(=O)CSc2nc(C(C)C)nc3c2c(=O)n(C)c(=O)n3C)no1	-4.22
Cc1cc(NC(=O)CSc2nc(C(C)C)nc3sc(C)c(C)c23)no1	-4.44
